Compound activity: PubChem BioAssay, several laboratories
Most compounds without a hit are left out; they make up all but 4.5% or so of the library.
Rpn11 block: inhibitors of human proteasome Rpn11 | 360,000 tested, 0.59% active | human 26S proteasome, Ub4-pepOG fluorescence polarization; 20S core pre-blocked with epoxomicin | inhibition, % at 20 µM | O00487 | AID 588493;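 active = inhibition at 20 µM, scaled to each plate's controls, above about 33%, limit read from the data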
TPT1 inhibitor: inhibitors of Candida albicans tRNA 2'-phosphotransferase TPT1 | recombinant caTPT1, FP RNA substrate dephosphorylation | 300,000 tested, 0.81% active | inhibition, % at 5 µM;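 active = inhibition above the mean of all tested compounds plus 3 SD, set per screening campaign, cut at about 24% in these data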;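 note: plate controls were DMSO alone for no effect and ferristatin control at 100 nM for full effect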
ZTA counter: ZTA (EBV) inhibition in EBNA-1 counter-screen | P03206 | 320,000 tested, 0.15% active | inhibition, % at 11 µM | ZTA-DNA binding, fluorescence polarization; in the data active = inhibition above about 33%
Target sequence (P03206 whole entry, looked up): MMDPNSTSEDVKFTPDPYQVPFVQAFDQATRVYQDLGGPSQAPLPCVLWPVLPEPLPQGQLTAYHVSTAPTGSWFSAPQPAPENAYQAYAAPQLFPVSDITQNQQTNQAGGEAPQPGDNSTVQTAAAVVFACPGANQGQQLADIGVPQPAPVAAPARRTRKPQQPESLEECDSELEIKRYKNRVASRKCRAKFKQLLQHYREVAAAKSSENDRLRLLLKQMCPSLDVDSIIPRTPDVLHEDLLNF
EBNA-1 inh: blocks EBNA-1 binding to DNA; AID 1950; inhibition, % at 14.8 µM; 300,000 tested, 0.34% active; EBNA-1 DNA binding, fluorescence polarization; in the data active = inhibition above about 28%
NR3A LBD binder: modulators (binders) of human NR3A ligand-binding domain | NR3A LBD differential scanning fluorimetry, Tm shift; 0% = protein alone, 100% = glycine-bound protein | Tm shift relative to glycine control, % at 25 µM | 340,000 tested, 2.5% active;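 active = melting temperature shift of at least 10% of the positive control shift, at one fixed dose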
dFosB act: mouse delta FosB homodimer activation | activation, % at 25 µM | AID 493131 | P13346 | 340,000 tested, 0.99% active | purified delta FosB, TAMRA-CDK5 oligo fluorescence polarization; percent of positive-control signal above neutral wells;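 active = mean activation above about 17%, with every replicate also reaching it, limit read from the data, passing the limit was not always enough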
Target sequence (P13346 whole entry, looked up): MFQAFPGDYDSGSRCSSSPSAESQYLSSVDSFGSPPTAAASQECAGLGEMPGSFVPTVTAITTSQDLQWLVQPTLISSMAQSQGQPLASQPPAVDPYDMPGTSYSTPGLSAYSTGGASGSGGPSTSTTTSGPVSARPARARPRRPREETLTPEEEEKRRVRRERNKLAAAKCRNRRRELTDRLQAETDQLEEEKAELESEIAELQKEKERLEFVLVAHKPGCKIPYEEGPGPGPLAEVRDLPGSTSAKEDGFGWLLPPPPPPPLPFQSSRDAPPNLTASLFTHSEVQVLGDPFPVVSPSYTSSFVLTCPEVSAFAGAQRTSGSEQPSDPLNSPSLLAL
Active calls of the source: *; u = inconclusive; x = not tested or not shown.

SMILES | Rpn11 block | TPT1 inhibitor | ZTA counter | EBNA-1 inh | NR3A LBD binder | dFosB act
Cc1ccc(/C([O-])=C(/C(=S)NCCN2CCOCC2)[n+]2ccccc2)cc1[N+](=O)[O-] | 2 | 1 | -14 | -4 | -2 | -7
COC(=O)c1ccsc1NS(=O)(=O)c1ccccc1 | 7 | 9 | 23 | 5 | 1 | 1
CNC(=O)CC1C(=O)N(Cc2ccccc2)C(=S)N1NC(=O)c1cccc(F)c1 (stereo not given) | -2 | 1 | 2 | 6 | 14* | -6
COc1cccc2c1OC1(N3CCOCC3)CCCCC1C2C[N+](=O)[O-] (stereo not given) | 2 | x | x | x | x | x
CCOc1ccc(Cl)cc1/C=N/NC(=O)c1ccccc1 | 15 | 5 | -11 | 4 | -3 | -6
Cc1cc(N/N=C/c2ccc3c(c2)OCO3)nc2ccccc12 | 8 | 0 | -7 | -7 | -17 | 61*
CC(C)=CCc1cc([C@@H]2CC(=O)c3ccc(O)c(CC=C(C)C)c3O2)ccc1O | 19 | -2 | 12 | -2 | 11* | -14
O=C(O)CCN1C(=O)/C(=C\c2cccc(Oc3ccccc3)c2)SC1=S | 6 | -2 | 16 | 5 | 14* | -2
COc1cccc(OC)c1C(=O)NC(=S)Nc1ccc2c(c1)OCCO2 | -3 | -3 | -2 | 5 | -1 | 2
CCOc1ccc(C(NC(=O)/C=C/c2ccco2)c2ccc(OC)c(OC)c2)cc1 (stereo not given) | 1 | 2 | -3 | 4 | 10* | 3
Cc1nn2c(N3CCN(C4CCCC4)CC3)cc(C(C)(C)C)nc2c1-c1ccccc1 | 5 | -2 | -7 | -10 | 13* | -3
COc1ccc(CCNC(=O)CSc2nn(-c3ccccc3)c(=S)s2)cc1OC | -5 | -2 | 11 | -5 | 19* | -3
O=C(CN1C(=O)c2ccccc2C1=O)OCC(=O)N1CCCCC1 | -4 | x | x | x | -1 | 3
Oc1ccccc1-c1cc(-c2ccccc2)n[nH]1 | -2 | x | x | x | -6 | -5
O=C(/C=C/c1ccccc1)CC(=O)c1ccccc1O | 2 | 6 | 7 | -3 | 13* | -8
CC(C)(C)NC(=O)CN(C(=O)C(=O)Nc1ccc2c(c1)OCCO2)C(C)(C)C | 1 | -1 | 7 | 6 | -1 | 0
COc1ccc(NC(=O)c2n[nH]c(=O)c3ccccc23)cc1S(=O)(=O)N1CCCCC1 | 5 | -4 | -19 | 2 | 26* | -11
CCN(CC)CCCNc1nc2cc(OC)c(OC)cc2c2nc(-c3ccccc3)nn12 | 2 | -2 | -1 | -8 | -5 | 181*
Cc1cccc(S(=O)(=O)c2c(N)n(-c3ccccc3)c3nc4ccccc4nc23)c1 | 11 | -2 | -22 | -10 | 12* | -19
CC(C)c1cccc(C(C)C)c1OC(=O)[C@H]1OC(c2ccc(Br)cc2)=C[C@@H]1c1ccc(Br)cc1 | 11 | x | -4 | x | 0 | 2
O=C(Nc1cccc([N+](=O)[O-])c1)c1cc2ccccc2cc1O | 6 | -2 | -1 | -8 | 27* | -14
COC(=O)c1c(NC(=O)C2COc3ccccc3O2)sc2c1CCN(C(=O)OC)C2 (stereo not given) | 8 | x | x | x | x | x
COc1ccc(-c2nc(-c3ccc(O)cc3O)cs2)cc1OC | -2 | x | x | x | 26* | -27
CC(C)NC(=O)Cn1cc(C(=O)C(=O)N2CCOCC2)c2ccccc21 | 8 | -5 | -1 | 12 | 2 | -4
CCCc1c(C(=O)N/N=C(\C)c2ccccn2)nnn1-c1nonc1N | 14 | x | x | x | x | x
SMILES | Rpn11 block | TPT1 inhibitor | ZTA counter | EBNA-1 inh | NR3A LBD binder | dFosB act
COc1ccc(Oc2nc3c(C)cccn3c(=O)c2/C=C(\C#N)C(N)=O)cc1 | -4 | -8 | 0 | -6 | 6 | -9
COC(=O)CCCC(=O)N1CCCC(N(C)CCc2ccccc2)C1 (stereo not given) | -5 | 0 | -3 | 5 | -1 | -4
CC(=O)Nc1ccc(NC(=O)COC(=O)COc2ccc3ccccc3c2)cc1 | 4 | x | x | x | 0 | u
COc1ccc(/C=N/Nc2nc(NCc3ccco3)nc(Nc3ccc(OC)cc3)n2)cc1 | -4 | -1 | -19 | 9 | 18* | -2
COc1ccc(C(=O)NC(Cn2ccnc2)C(C)(C)C)cc1OC1CCN(C(C)C)CC1 (stereo not given) | -2 | -3 | -16 | -2 | 0 | -12
COc1ccc2sc(N(CCN(C)C)C(=O)/C=C/c3cccs3)nc2c1 | 0 | -5 | -3 | 2 | 1 | u
O=C(O)c1ccccc1N=Nc1c(O)[nH]c2ccc([N+](=O)[O-])cc12 | 2 | 8 | 4 | 13 | 27* | -8
C=CCn1c(=O)c2ccccc2n2c(SCC(C)=O)nnc12 | 0 | 1 | 14 | -15 | -3 | -4
NS(=O)(=O)c1ccc(NC(=O)COc2cccc3ccccc23)cc1 | 2 | 2 | 4 | 10 | 16* | 8
COc1ccc(OC)c(N(CC(=O)Nc2ccccc2C(=O)NCc2ccco2)S(C)(=O)=O)c1 | 4 | 0 | -1 | 14 | 13* | -4
Cc1ccccc1NCC(=O)N/N=C\C=C\c1cccc([N+](=O)[O-])c1 | -2 | -2 | 8 | -11 | 15* | -5
COc1cccc(/C=N/n2c(COc3ccccc3)n[nH]c2=S)c1 | 4 | -1 | -15 | 15 | 0 | -11
COc1ccc(C)c2sc(=NC(=O)c3ccccc3)n(C)c12 | 1 | -3 | 15 | 0 | -1 | 3
COc1ccc(C(C2C(=O)CC(C)(C)CC2=O)C2C(=O)CC(C)(C)CC2=O)cc1COCC(F)(F)F | -2 | -2 | 6 | -8 | 13* | -12
Nc1ccc2nc(-c3ccc(-c4nc5ccc(N)cc5[nH]4)cc3)[nH]c2c1 | x | 6 | -24 | -17 | 18* | x
CN(CCCC(=O)NCCc1ccccc1)S(=O)(=O)c1ccc([N+](=O)[O-])cc1 | 4 | -4 | -21 | -8 | 1 | 0
O=C(Cc1c(Cl)cccc1Cl)OCC(=O)N1CCOCC1 | -2 | x | x | x | -1 | 9
CC(OC(=O)c1cccc(-n2cnnn2)c1)C(=O)Nc1ccccc1F (stereo not given) | -3 | -1 | -10 | -10 | 0 | -13
CCCCN(C(=O)C1CCCC1)c1c(N)n(CC(C)C)c(=O)[nH]c1=O | -2 | x | -9 | x | 1 | -3
CNS(=O)(=O)c1cn(CC(=O)NCc2ccc(OC)cc2)cc1S(=O)(=O)NC | -5 | 3 | 3 | 3 | 1 | -2
CSc1ccccc1NC(=O)CO/N=C(\C)c1cc2ccccc2o1 | -12 | -2 | 8 | -5 | 11* | -19
COc1cccc(-c2cc(C(=O)Nc3cccc(O)c3)no2)c1 | 0 | 0 | 16 | 3 | 24* | -5
